In ChEMBL document CHEMBL1961873, “Compounds: GSK PKIS; Assays: Nanosyn kinase panel” (2012):

How the values were obtained:
[1] = biological target: Platelet-derived growth factor receptor beta (Homo sapiens) (UniProt P09619); conditions: at 1 µM;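 note: each value is a mean percent inhibition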
[2] = biological target: Tyrosine-protein kinase FRK (Homo sapiens) (UniProt P42685); conditions: at 0.1 µM
[3] = biological target: Tyrosine-protein kinase FRK (Homo sapiens) (UniProt P42685); conditions: at 1 µM
[4] = biological target: Protein-tyrosine kinase 2-beta (Homo sapiens) (UniProt Q14289); conditions: at 0.1 µM
Sequence of Protein-tyrosine kinase 2-beta (Homo sapiens) (Q14289 whole entry, looked up): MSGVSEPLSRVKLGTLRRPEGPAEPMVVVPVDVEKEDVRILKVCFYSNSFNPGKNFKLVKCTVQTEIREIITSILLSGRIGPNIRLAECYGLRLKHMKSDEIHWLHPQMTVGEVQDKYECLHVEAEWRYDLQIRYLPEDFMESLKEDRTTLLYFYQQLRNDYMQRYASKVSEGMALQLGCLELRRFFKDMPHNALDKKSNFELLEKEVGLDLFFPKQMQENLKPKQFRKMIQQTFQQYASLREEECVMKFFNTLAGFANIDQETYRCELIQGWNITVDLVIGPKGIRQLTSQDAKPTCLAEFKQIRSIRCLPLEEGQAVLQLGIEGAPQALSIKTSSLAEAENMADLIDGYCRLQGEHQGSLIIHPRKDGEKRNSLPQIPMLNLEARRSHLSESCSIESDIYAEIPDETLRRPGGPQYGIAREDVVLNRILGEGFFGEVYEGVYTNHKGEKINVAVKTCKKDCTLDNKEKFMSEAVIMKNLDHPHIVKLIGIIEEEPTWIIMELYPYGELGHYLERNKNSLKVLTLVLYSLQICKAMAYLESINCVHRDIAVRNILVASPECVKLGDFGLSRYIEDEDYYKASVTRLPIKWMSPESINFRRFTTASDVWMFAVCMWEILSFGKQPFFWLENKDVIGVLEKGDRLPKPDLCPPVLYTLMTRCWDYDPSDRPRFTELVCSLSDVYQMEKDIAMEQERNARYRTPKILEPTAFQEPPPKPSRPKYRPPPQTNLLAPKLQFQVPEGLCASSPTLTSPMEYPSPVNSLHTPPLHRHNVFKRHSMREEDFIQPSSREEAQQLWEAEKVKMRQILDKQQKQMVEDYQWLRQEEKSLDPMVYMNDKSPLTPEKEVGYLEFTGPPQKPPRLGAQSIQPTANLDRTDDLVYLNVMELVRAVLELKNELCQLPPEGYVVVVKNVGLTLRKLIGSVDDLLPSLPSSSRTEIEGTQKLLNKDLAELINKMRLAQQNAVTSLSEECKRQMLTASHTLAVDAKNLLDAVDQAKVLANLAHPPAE

[5] = biological target: Protein-tyrosine kinase 2-beta (Homo sapiens) (UniProt Q14289); conditions: at 1 µM
[6] = biological target: Proto-oncogene tyrosine-protein kinase receptor Ret (Homo sapiens) (UniProt P07949); conditions: at 0.1 µM
Sequence of Proto-oncogene tyrosine-protein kinase receptor Ret (Homo sapiens) (P07949 whole entry): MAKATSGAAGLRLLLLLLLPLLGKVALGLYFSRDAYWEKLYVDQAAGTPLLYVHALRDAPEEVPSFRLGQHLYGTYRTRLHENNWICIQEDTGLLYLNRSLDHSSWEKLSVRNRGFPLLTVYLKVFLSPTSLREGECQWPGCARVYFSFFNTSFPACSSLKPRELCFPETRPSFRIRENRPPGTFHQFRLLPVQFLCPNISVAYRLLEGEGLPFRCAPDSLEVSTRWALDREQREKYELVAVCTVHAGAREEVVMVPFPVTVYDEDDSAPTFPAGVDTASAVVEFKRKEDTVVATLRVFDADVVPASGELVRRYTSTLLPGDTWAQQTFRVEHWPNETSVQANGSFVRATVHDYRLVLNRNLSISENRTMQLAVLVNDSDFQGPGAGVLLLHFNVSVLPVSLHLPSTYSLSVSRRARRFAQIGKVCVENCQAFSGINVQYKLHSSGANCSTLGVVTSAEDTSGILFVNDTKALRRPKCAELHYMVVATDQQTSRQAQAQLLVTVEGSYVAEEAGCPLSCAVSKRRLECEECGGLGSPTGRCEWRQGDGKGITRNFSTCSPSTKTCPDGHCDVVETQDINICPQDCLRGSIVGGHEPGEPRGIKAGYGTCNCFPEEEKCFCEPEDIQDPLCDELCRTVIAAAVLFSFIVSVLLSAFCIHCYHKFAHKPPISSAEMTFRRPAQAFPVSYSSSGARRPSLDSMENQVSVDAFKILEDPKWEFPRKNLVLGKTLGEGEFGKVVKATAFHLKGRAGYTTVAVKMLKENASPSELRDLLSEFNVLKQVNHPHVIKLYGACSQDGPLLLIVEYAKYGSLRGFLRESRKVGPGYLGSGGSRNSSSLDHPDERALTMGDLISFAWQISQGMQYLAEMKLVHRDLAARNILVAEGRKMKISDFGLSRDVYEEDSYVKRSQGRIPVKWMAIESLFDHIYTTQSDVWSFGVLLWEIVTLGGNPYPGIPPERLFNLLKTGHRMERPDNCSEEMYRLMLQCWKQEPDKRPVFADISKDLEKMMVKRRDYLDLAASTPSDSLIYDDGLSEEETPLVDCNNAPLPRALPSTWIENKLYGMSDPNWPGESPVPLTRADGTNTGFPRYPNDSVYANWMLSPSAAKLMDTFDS

[7] = biological target: Proto-oncogene tyrosine-protein kinase receptor Ret (Homo sapiens) (UniProt P07949); conditions: at 1 µM
[8] = tested on: Proto-oncogene tyrosine-protein kinase receptor Ret (Homo sapiens), P07949 [V804L]; conditions: at 0.1 µM
Sequence of Proto-oncogene tyrosine-protein kinase receptor Ret (Homo sapiens), P07949 [V804L] (P07949 whole entry V804L): as the sequence (P07949 whole entry) above, with V804L counted along it

[9] = tested on: Proto-oncogene tyrosine-protein kinase receptor Ret (Homo sapiens), P07949 [V804L]; conditions: at 1 µM
[10] = tested on: Proto-oncogene tyrosine-protein kinase receptor Ret (Homo sapiens), P07949 [Y791F]; conditions: at 0.1 µM
Sequence of Proto-oncogene tyrosine-protein kinase receptor Ret (Homo sapiens), P07949 [Y791F] (P07949 whole entry Y791F): as the sequence (P07949 whole entry) above, with Y791F counted along it

[11] = tested on: Proto-oncogene tyrosine-protein kinase receptor Ret (Homo sapiens), P07949 [Y791F]; conditions: at 1 µM
[12] = biological target: Macrophage-stimulating protein receptor (Homo sapiens) (UniProt Q04912); conditions: at 0.1 µM
Sequence of Macrophage-stimulating protein receptor (Homo sapiens) (Q04912 25-304 limits assumed): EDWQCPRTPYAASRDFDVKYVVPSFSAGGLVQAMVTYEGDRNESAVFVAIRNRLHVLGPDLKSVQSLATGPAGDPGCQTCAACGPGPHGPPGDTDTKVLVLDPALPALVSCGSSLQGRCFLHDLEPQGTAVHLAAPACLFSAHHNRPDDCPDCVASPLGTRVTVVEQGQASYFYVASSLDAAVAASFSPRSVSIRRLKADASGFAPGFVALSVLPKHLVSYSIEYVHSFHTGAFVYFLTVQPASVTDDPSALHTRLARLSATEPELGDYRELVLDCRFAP
Sequence of Macrophage-stimulating protein receptor (Homo sapiens) (Q04912 310-1400 limits assumed): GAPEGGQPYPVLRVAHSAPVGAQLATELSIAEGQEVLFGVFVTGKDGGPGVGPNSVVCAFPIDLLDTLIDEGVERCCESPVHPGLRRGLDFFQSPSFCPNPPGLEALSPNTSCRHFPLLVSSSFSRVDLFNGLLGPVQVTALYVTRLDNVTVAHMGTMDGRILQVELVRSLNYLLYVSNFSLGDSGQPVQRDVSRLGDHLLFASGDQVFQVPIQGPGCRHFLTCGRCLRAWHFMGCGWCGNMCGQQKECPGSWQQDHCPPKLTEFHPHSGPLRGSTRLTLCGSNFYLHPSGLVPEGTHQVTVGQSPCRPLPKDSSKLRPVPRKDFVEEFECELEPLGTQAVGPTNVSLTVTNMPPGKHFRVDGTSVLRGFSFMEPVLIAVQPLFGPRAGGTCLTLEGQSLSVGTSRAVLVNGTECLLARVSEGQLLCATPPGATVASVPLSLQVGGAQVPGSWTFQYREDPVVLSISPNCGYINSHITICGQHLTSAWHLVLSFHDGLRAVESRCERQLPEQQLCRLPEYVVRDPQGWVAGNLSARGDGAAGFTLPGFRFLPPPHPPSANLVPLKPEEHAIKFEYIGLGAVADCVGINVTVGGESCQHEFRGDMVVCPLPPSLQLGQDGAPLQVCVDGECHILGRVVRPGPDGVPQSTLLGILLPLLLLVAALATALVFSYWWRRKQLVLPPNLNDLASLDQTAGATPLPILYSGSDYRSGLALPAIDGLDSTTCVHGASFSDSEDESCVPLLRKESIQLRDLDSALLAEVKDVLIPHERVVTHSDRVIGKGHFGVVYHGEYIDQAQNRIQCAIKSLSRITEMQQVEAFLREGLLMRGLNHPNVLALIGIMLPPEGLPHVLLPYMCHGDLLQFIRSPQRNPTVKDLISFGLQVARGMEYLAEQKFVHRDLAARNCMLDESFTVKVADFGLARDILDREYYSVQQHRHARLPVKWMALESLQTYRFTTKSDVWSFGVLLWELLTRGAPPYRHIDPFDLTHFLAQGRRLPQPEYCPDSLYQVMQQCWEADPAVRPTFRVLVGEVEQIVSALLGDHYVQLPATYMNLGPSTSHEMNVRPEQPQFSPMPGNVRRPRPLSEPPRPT

[13] = biological target: Macrophage-stimulating protein receptor (Homo sapiens) (UniProt Q04912); conditions: at 1 µM
[14] = biological target: Proto-oncogene tyrosine-protein kinase ROS (Homo sapiens) (UniProt P08922); conditions: at 0.1 µM
[15] = biological target: Proto-oncogene tyrosine-protein kinase ROS (Homo sapiens) (UniProt P08922); conditions: at 1 µM
[16] = biological target: Proto-oncogene tyrosine-protein kinase Src (Homo sapiens) (UniProt P12931); conditions: at 0.1 µM
Sequence of Proto-oncogene tyrosine-protein kinase Src (Homo sapiens) (P12931 2-536 limits assumed): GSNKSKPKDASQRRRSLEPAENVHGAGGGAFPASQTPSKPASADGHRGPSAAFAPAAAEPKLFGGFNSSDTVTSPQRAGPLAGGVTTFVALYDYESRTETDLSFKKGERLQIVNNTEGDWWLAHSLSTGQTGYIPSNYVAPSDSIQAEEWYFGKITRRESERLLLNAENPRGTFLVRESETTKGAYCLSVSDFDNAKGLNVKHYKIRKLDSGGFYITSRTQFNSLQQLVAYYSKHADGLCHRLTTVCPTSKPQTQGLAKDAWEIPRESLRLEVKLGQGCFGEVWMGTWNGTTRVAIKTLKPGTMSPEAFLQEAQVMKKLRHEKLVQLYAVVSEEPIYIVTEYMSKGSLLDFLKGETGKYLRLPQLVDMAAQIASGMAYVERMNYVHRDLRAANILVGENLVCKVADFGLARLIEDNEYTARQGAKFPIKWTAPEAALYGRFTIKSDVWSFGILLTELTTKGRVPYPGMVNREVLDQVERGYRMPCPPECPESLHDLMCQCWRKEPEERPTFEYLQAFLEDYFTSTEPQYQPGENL

[17] = biological target: Proto-oncogene tyrosine-protein kinase Src (Homo sapiens) (UniProt P12931); conditions: at 1 µM
[18] = biological target: Tyrosine-protein kinase Srms (Homo sapiens) (UniProt Q9H3Y6); conditions: at 0.1 µM
Sequence of Tyrosine-protein kinase Srms (Homo sapiens) (Q9H3Y6 whole entry): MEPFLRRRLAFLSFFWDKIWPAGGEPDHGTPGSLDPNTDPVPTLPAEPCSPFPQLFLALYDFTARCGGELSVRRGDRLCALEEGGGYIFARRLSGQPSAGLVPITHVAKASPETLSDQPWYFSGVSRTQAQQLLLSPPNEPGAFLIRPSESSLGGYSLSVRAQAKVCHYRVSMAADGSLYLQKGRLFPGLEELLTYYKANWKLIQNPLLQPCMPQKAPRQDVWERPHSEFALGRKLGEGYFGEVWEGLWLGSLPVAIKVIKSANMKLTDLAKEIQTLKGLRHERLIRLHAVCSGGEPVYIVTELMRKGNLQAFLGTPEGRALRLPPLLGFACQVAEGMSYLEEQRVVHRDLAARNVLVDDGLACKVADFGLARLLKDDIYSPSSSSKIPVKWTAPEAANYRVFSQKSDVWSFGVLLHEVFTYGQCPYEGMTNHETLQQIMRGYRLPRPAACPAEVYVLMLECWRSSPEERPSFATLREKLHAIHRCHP

[19] = biological target: Tyrosine-protein kinase Srms (Homo sapiens) (UniProt Q9H3Y6); conditions: at 1 µM
[20] = biological target: Tyrosine-protein kinase SYK (Homo sapiens) (UniProt P43405); conditions: at 0.1 µM;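 note: reported percentages are mean inhibition values for SYK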

| Structure (SMILES) | inhibition [1] [%] | inhibition [2] [%] | inhibition [3] [%] | inhibition [4] [%] | inhibition [5] [%] | inhibition [6] [%] | inhibition [7] [%] | inhibition [8] [%] | inhibition [9] [%] | inhibition [10] [%] | inhibition [11] [%] | inhibition [12] [%] | inhibition [13] [%] | inhibition [14] [%] | inhibition [15] [%] | inhibition [16] [%] | inhibition [17] [%] | inhibition [18] [%] | inhibition [19] [%] | inhibition [20] [%] |
| --- | --- | --- | --- | --- | --- | --- | --- | --- | --- | --- | --- | --- | --- | --- | --- | --- | --- | --- | --- | --- |
| O=C(Nc1n[nH]c2cc(-c3cc(F)ccc3F)ccc12)C1CC1 | 14.1 | 2.44 | 0.71 | 9.57 | 10.3 | 6.14 | 10.3 | 3.33 | 2.9 | 7.68 | 11.5 | 4.71 | 1.65 | 5.51 | 5.37 | -1.08 | 8.62 | -0.64 | -2.57 | -7.24 |
| NC(=O)Cc1ccccc1Oc1nccc(-c2c(-c3ccc(F)cc3)ncn2C2CCNCC2)n1 | 5.76 | 1.11 | 3.64 | 5.56 | 3.38 | 5.79 | 3.25 | 2.51 | 0.95 | 3.81 | 4.66 | -4.83 | 4.24 | 6.52 | 7.32 | 1.88 | 5.52 | -1.62 | -0.3 | -2.13 |
| COc1cc(C)c(N(C)C(=O)CN(C)C)cc1Nc1nc(Nc2cccc(F)c2C(N)=O)c2cc[nH]c2n1 | 2.38 | -0.14 | 1.16 | 14.7 | 45.8 | 6.8 | 3.71 | 8.2 | 4.18 | 3.57 | 0.99 | 5.06 | 8.44 | 15.3 | 51.2 | 3.62 | 5.62 | -0.25 | -1.33 | -0.33 |
| CN(C)CCCNc1nccc(-c2c(-c3ccc(F)cc3)nn3cc(C(F)(F)F)ccc23)n1 | 14.1 | -0.09 | 1.37 | -1.38 | 1.42 | 7.28 | 10.8 | 8.31 | 21.7 | 10.9 | 13.2 | 3.96 | 5.64 | 3.75 | 7.77 | 16.6 | 9.03 | 0.42 | 0.14 | -3.32 |
| Fc1ccc(-c2c(-c3ccncc3)nc3n2CCS3)cc1 | 5.75 | 1.6 | 2.05 | 10.7 | 4.18 | 1.13 | 7.86 | 3.1 | 6.64 | 3.14 | 7.69 | 7.82 | 5.85 | 2.1 | 8.26 | -3.16 | 9.68 | – | 0.79 | 0.99 |
| CCC(=O)Nc1ccc(C)c(-c2ccc(C(=O)NCC3CC3)cc2)c1 | 0.71 | 2.5 | 2.55 | 11.8 | 6.44 | 7.45 | 6.85 | 1.64 | 2.22 | 4.76 | 6.48 | 9.18 | 7.8 | – | 3.11 | 6.28 | 6.57 | -0.92 | -1.83 | 3.61 |
| NC(=O)c1cc(-c2ccc(F)cc2)cc(-c2ccncc2)c1N | 5.05 | 1.66 | 1.82 | – | – | 6.04 | 1.69 | 2.31 | 2.03 | 4.64 | 8.5 | 3.91 | 2.73 | 3.93 | 6.41 | -1.61 | 10.9 | -0.29 | -1.13 | -2.32 |
| CS(=O)(=O)CCNCc1cc(-c2cc3c(Nc4ccc(OCc5cccc(F)c5)c(Cl)c4)ncnc3s2)cs1 | 11.2 | 4.58 | 3.68 | 4.47 | 4.63 | 7.3 | 7.36 | 4.33 | 7.85 | 8.47 | 9.4 | 2.33 | 4 | 6.34 | 10 | 10.7 | 14.7 | -2.71 | -1.03 | -1.05 |
| Clc1ccc(CNc2nccc(-c3cnn4ncccc34)n2)cc1 | 13.8 | 0.01 | 1.32 | -4.51 | 2.8 | 0.88 | 5.75 | -0.76 | 5.56 | -0.42 | 20.4 | -1.7 | 6.29 | 0.86 | 6.59 | 0.82 | 6.25 | 0.35 | -1.1 | 2.92 |
| CN(c1ccc(NC(=O)Nc2c(Cl)cccc2Cl)cc1)c1ccnc(Nc2cccc(CS(C)(=O)=O)c2)n1 | 77.7 | 3.86 | 14.5 | 55.1 | 29.7 | 23.8 | 48.6 | 13.2 | 41 | 24.4 | 64.8 | 68.8 | 82.1 | 14.8 | 33.5 | 40.7 | 65.4 | 2.98 | 3.99 | 2.77 |
| COc1cc(Nc2ncc3c(C)nc(-c4cccc(Oc5ccccc5)c4)n3n2)cc(OC)c1OC | 10.4 | 0.9 | 0.75 | 5.25 | 6.67 | 4.22 | 29.1 | 8.26 | 43 | 3.87 | 12.9 | 2.03 | 2.13 | 13.1 | 14.7 | -4.09 | 21.7 | 0.72 | -0.11 | 0.87 |
| C#Cc1cccc(Nc2ncnc3ccc(OCCCCNCCS(C)(=O)=O)cc23)c1 | 20.5 | 5.22 | 4.16 | 12.1 | 10.3 | 14.3 | 18.9 | 4.06 | 11.9 | 17.9 | 31.3 | 1.53 | 7.33 | 3.71 | 8.09 | 1.2 | 17.9 | 0.83 | 5.07 | -6.78 |
| CCS(=O)(=O)c1ccc(OC)c(Nc2ncc(-c3cccc(-c4ccccc4F)c3)o2)c1 | 63.6 | 0.61 | 11.7 | 7.79 | 0.8 | 15.4 | 54.4 | 3.52 | 9.78 | 10.1 | 51.1 | 2.4 | 5.56 | 14.2 | 54.9 | 12.6 | 74.5 | 8.12 | 30.3 | -3.99 |
| Fc1ccc(-c2ncn(C3CCNCC3)c2-c2ccnc(Oc3ccc(Oc4ccccc4)cc3)n2)cc1 | 3.75 | 2.37 | 2.86 | 3.19 | 6.71 | 2.36 | 5.4 | 3.16 | 7.16 | 15.6 | 4.3 | 0.16 | 0.94 | 12.1 | 11 | 10.9 | 15.3 | -1.67 | -1.36 | 0.87 |
| C[C@@H](Oc1cc(-n2cnc3ccc(OCC4CCN(C)CC4)cc32)sc1C(N)=O)c1ccccc1Cl | 84.7 | 3.53 | 3.93 | 5.71 | 13.7 | 6.25 | 18.2 | 5.76 | 16.7 | 8.22 | 20.1 | 0.85 | 13.1 | 10.2 | 21.6 | 11.9 | 33.2 | -3.18 | -0.97 | -0.18 |
